# Measured values reported in the supplement of paper PMC11732987, “Enantioselective OTUD7B fragment discovery through chemoproteomics screening and high-throughput optimisation” (Communications Chemistry, 2025).
# A number with no mark means an inactive call.
# Experiments:
# Assay in all cases: log2 ratio of Biotin-Ahx-Ub-VS probe labelling (compound/DMSO); higher = less target engagement, active = hit call of the paper (q ≤ 0.05, log2 ratio ≤ -1)
# Conditions in all cases: treatment time: 3 h
# [1] = compound: CCC1N(CCc2sccc12)C(=O)CCl
# Outline: (§1)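 HEK293T lysate (495 µg per sample, in Tris/CHAPS/IGEPAL buffer with protease inhibitors) was exposed in triplicate to compound at 50 or 200 µM, or to DMSO, for 3 h, then to Biotin-Ahx-Ub-VS (0.5 µM final) for 1 h. The labelled DUBs were enriched on NeutrAvidin, digested with LysC and trypsin, and analysed by diaPASEF LC-MS/MS. Average base-two log ratios of compound over DMSO came from median-normalised label-free quantities by unpaired t-test. Only proteins with at least 2 unique peptides were used.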
# [2] = compound: CN1c2ccccc2C(CS1(=O)=O)NC(=O)CCl
# Outline: as §1
# [3] = compound: Cl.ClCC(=O)N1CCc2ncncc2C1
# Outline: as §1
# [4] = compound: Cl.Cn1ncc2C(CCCc12)NC(=O)CCl
# Outline: as §1
# [5] = compound: ClCC(=O)NC1CCOc2ccccc12
# Outline: as §1
# [6] = compound: ClCC(=O)NC1CCCc2ccccc12
# Outline: (§2)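 These values are averaged ratios of compound to vehicle, tested by unpaired t-test. HEK293T lysate (495 µg per sample) was preincubated in triplicate with compound across a concentration series or vehicle for 3 h and then with Biotin-Ahx-Ub-VS at 0.5 µM final for 1 h. Deubiquitinases carrying the probe were NeutrAvidin-enriched, digested with LysC and trypsin, and measured by diaPASEF LC-MS/MS. Ratios are expressed as log2 from global-median-normalised Spectronaut label-free quantities, and only proteins with two or more unique peptides were included.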
# [7] = compound: ClCC(=O)N[C@@H]1CCCc2ccccc12
# Outline: as §2
# [8] = compound: ClCC(=O)N[C@H]1CCCc2ccccc12
# Outline: as §2
# [9] = compound: CCC1N(CCc2cc(OC)c(Cl)cc12)C(=O)CCl
# Outline: as §1
# [10] = compound: CCCC1N(CCc2cc(OC)c(OC)cc12)C(=O)CCl
# Outline: as §1
# Sequence of UniProt Q8N6M0 (Q8N6M0 whole entry): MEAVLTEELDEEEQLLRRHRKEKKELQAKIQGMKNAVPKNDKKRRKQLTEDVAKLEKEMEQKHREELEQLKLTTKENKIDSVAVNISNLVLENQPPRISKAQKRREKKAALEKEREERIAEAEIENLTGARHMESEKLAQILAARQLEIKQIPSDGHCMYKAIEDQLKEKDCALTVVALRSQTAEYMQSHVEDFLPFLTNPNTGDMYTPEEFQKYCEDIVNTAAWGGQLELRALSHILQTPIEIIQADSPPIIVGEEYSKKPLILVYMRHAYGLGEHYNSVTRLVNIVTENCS
# Sequence of UniProt Q92560 (Q92560 whole entry): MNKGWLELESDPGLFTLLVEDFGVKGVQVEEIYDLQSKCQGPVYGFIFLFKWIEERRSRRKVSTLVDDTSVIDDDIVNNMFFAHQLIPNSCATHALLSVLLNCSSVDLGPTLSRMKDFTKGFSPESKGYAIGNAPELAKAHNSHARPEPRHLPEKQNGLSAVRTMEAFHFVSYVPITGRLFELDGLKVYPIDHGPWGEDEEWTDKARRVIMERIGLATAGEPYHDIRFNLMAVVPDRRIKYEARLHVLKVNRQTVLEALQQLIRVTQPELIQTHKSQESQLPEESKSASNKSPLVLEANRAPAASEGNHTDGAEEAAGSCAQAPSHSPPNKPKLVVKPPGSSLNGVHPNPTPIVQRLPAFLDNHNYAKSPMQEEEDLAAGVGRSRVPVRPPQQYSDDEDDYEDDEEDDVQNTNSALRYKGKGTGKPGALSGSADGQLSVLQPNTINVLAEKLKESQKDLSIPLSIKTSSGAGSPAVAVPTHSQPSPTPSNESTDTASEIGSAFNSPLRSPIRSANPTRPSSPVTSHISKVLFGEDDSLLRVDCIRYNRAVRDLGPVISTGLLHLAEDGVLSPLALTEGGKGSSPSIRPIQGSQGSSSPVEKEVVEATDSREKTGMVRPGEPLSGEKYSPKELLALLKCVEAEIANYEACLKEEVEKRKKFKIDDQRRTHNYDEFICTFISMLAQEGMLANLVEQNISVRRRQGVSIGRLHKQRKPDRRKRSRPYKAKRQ
target,measurement,setting,value
BAP1 (UniProt Q92560),log2 ratio of Biotin-Ahx-Ub-VS probe labelling,[1]; compound concentration: 50uM,-0.142
same,log2 ratio of Biotin-Ahx-Ub-VS probe labelling,[1]; compound concentration: 200uM,-0.347
same,log2 ratio of Biotin-Ahx-Ub-VS probe labelling,[2]; compound concentration: 50uM,-0.805
same,log2 ratio of Biotin-Ahx-Ub-VS probe labelling,[2]; compound concentration: 200uM,-2.09 (active)
same,log2 ratio of Biotin-Ahx-Ub-VS probe labelling,[3]; compound concentration: 50uM,-0.468
same,log2 ratio of Biotin-Ahx-Ub-VS probe labelling,[3]; compound concentration: 200uM,-1.04 (active)
same,log2 ratio of Biotin-Ahx-Ub-VS probe labelling,[4]; compound concentration: 50uM,-0.38
same,log2 ratio of Biotin-Ahx-Ub-VS probe labelling,[4]; compound concentration: 200uM,-1.03 (active)
same,log2 ratio of Biotin-Ahx-Ub-VS probe labelling,[5]; compound concentration: 50uM,-0.598
same,log2 ratio of Biotin-Ahx-Ub-VS probe labelling,[5]; compound concentration: 200uM,-2.15 (active)
same,log2 ratio of Biotin-Ahx-Ub-VS probe labelling,[6]; compound concentration: 0.78uM,-0.121
same,log2 ratio of Biotin-Ahx-Ub-VS probe labelling,[6]; compound concentration: 1.56uM,0.0581
same,log2 ratio of Biotin-Ahx-Ub-VS probe labelling,[6]; compound concentration: 3.13uM,-0.0976
same,log2 ratio of Biotin-Ahx-Ub-VS probe labelling,[6]; compound concentration: 6.25uM,-0.0118
same,log2 ratio of Biotin-Ahx-Ub-VS probe labelling,[6]; compound concentration: 12.5uM,-0.122
same,log2 ratio of Biotin-Ahx-Ub-VS probe labelling,[6]; compound concentration: 25uM,-0.306
same,log2 ratio of Biotin-Ahx-Ub-VS probe labelling,[6]; compound concentration: 50uM,-0.368
same,log2 ratio of Biotin-Ahx-Ub-VS probe labelling,[6]; compound concentration: 100uM,-0.762
same,log2 ratio of Biotin-Ahx-Ub-VS probe labelling,[6]; compound concentration: 200uM,-1.34 (active)
same,log2 ratio of Biotin-Ahx-Ub-VS probe labelling,[7]; compound concentration: 0.78uM,-0.169
same,log2 ratio of Biotin-Ahx-Ub-VS probe labelling,[7]; compound concentration: 1.56uM,-0.0659
same,log2 ratio of Biotin-Ahx-Ub-VS probe labelling,[7]; compound concentration: 3.13uM,-0.0706
same,log2 ratio of Biotin-Ahx-Ub-VS probe labelling,[7]; compound concentration: 6.25uM,-0.137
same,log2 ratio of Biotin-Ahx-Ub-VS probe labelling,[7]; compound concentration: 12.5uM,-0.178
same,log2 ratio of Biotin-Ahx-Ub-VS probe labelling,[7]; compound concentration: 25uM,-0.163
same,log2 ratio of Biotin-Ahx-Ub-VS probe labelling,[7]; compound concentration: 50uM,-0.418
same,log2 ratio of Biotin-Ahx-Ub-VS probe labelling,[7]; compound concentration: 100uM,-0.683
same,log2 ratio of Biotin-Ahx-Ub-VS probe labelling,[7]; compound concentration: 200uM,-1.54 (active)
same,log2 ratio of Biotin-Ahx-Ub-VS probe labelling,[8]; compound concentration: 0.78uM,-0.119
same,log2 ratio of Biotin-Ahx-Ub-VS probe labelling,[8]; compound concentration: 1.56uM,-0.0453
same,log2 ratio of Biotin-Ahx-Ub-VS probe labelling,[8]; compound concentration: 3.13uM,-0.0819
same,log2 ratio of Biotin-Ahx-Ub-VS probe labelling,[8]; compound concentration: 6.25uM,0.12
same,log2 ratio of Biotin-Ahx-Ub-VS probe labelling,[8]; compound concentration: 12.5uM,-0.18
same,log2 ratio of Biotin-Ahx-Ub-VS probe labelling,[8]; compound concentration: 25uM,-0.239
same,log2 ratio of Biotin-Ahx-Ub-VS probe labelling,[8]; compound concentration: 50uM,-0.305
same,log2 ratio of Biotin-Ahx-Ub-VS probe labelling,[8]; compound concentration: 100uM,-0.756
same,log2 ratio of Biotin-Ahx-Ub-VS probe labelling,[8]; compound concentration: 200uM,-1.39 (active)
same,log2 ratio of Biotin-Ahx-Ub-VS probe labelling,[9]; compound concentration: 50uM,-0.0732
same,log2 ratio of Biotin-Ahx-Ub-VS probe labelling,[9]; compound concentration: 200uM,-0.717
same,log2 ratio of Biotin-Ahx-Ub-VS probe labelling,[10]; compound concentration: 50uM,-0.385
same,log2 ratio of Biotin-Ahx-Ub-VS probe labelling,[10]; compound concentration: 200uM,-0.766
OTUD6B (UniProt Q8N6M0),log2 ratio of Biotin-Ahx-Ub-VS probe labelling,[1]; compound concentration: 50uM,-0.125
same,log2 ratio of Biotin-Ahx-Ub-VS probe labelling,[1]; compound concentration: 200uM,-0.283
same,log2 ratio of Biotin-Ahx-Ub-VS probe labelling,[2]; compound concentration: 50uM,-0.286
same,log2 ratio of Biotin-Ahx-Ub-VS probe labelling,[2]; compound concentration: 200uM,-0.251
same,log2 ratio of Biotin-Ahx-Ub-VS probe labelling,[3]; compound concentration: 50uM,-0.254
same,log2 ratio of Biotin-Ahx-Ub-VS probe labelling,[3]; compound concentration: 200uM,-0.722
same,log2 ratio of Biotin-Ahx-Ub-VS probe labelling,[4]; compound concentration: 50uM,0.122
same,log2 ratio of Biotin-Ahx-Ub-VS probe labelling,[4]; compound concentration: 200uM,-0.00452
same,log2 ratio of Biotin-Ahx-Ub-VS probe labelling,[5]; compound concentration: 50uM,0.0287
same,log2 ratio of Biotin-Ahx-Ub-VS probe labelling,[5]; compound concentration: 200uM,-0.0666
same,log2 ratio of Biotin-Ahx-Ub-VS probe labelling,[6]; compound concentration: 0.78uM,-0.127
same,log2 ratio of Biotin-Ahx-Ub-VS probe labelling,[6]; compound concentration: 1.56uM,-0.0797
same,log2 ratio of Biotin-Ahx-Ub-VS probe labelling,[6]; compound concentration: 3.13uM,-0.201
same,log2 ratio of Biotin-Ahx-Ub-VS probe labelling,[6]; compound concentration: 6.25uM,-0.105
same,log2 ratio of Biotin-Ahx-Ub-VS probe labelling,[6]; compound concentration: 12.5uM,-0.198
same,log2 ratio of Biotin-Ahx-Ub-VS probe labelling,[6]; compound concentration: 25uM,-0.128
same,log2 ratio of Biotin-Ahx-Ub-VS probe labelling,[6]; compound concentration: 50uM,-0.0883
same,log2 ratio of Biotin-Ahx-Ub-VS probe labelling,[6]; compound concentration: 100uM,-0.038
same,log2 ratio of Biotin-Ahx-Ub-VS probe labelling,[6]; compound concentration: 200uM,-0.209
same,log2 ratio of Biotin-Ahx-Ub-VS probe labelling,[7]; compound concentration: 0.78uM,-0.264
same,log2 ratio of Biotin-Ahx-Ub-VS probe labelling,[7]; compound concentration: 1.56uM,-0.2
same,log2 ratio of Biotin-Ahx-Ub-VS probe labelling,[7]; compound concentration: 3.13uM,-0.167
same,log2 ratio of Biotin-Ahx-Ub-VS probe labelling,[7]; compound concentration: 6.25uM,-0.186
same,log2 ratio of Biotin-Ahx-Ub-VS probe labelling,[7]; compound concentration: 12.5uM,-0.156
same,log2 ratio of Biotin-Ahx-Ub-VS probe labelling,[7]; compound concentration: 25uM,-0.268
same,log2 ratio of Biotin-Ahx-Ub-VS probe labelling,[7]; compound concentration: 50uM,-0.175
same,log2 ratio of Biotin-Ahx-Ub-VS probe labelling,[7]; compound concentration: 100uM,-0.224
same,log2 ratio of Biotin-Ahx-Ub-VS probe labelling,[7]; compound concentration: 200uM,-0.168
same,log2 ratio of Biotin-Ahx-Ub-VS probe labelling,[8]; compound concentration: 0.78uM,-0.139
same,log2 ratio of Biotin-Ahx-Ub-VS probe labelling,[8]; compound concentration: 1.56uM,-0.177
same,log2 ratio of Biotin-Ahx-Ub-VS probe labelling,[8]; compound concentration: 3.13uM,-0.0832
same,log2 ratio of Biotin-Ahx-Ub-VS probe labelling,[8]; compound concentration: 6.25uM,-0.0276
same,log2 ratio of Biotin-Ahx-Ub-VS probe labelling,[8]; compound concentration: 12.5uM,-0.0686
same,log2 ratio of Biotin-Ahx-Ub-VS probe labelling,[8]; compound concentration: 25uM,-0.159
same,log2 ratio of Biotin-Ahx-Ub-VS probe labelling,[8]; compound concentration: 50uM,0.0307
same,log2 ratio of Biotin-Ahx-Ub-VS probe labelling,[8]; compound concentration: 100uM,-0.0663
same,log2 ratio of Biotin-Ahx-Ub-VS probe labelling,[8]; compound concentration: 200uM,-0.229
same,log2 ratio of Biotin-Ahx-Ub-VS probe labelling,[9]; compound concentration: 50uM,0.0279
same,log2 ratio of Biotin-Ahx-Ub-VS probe labelling,[9]; compound concentration: 200uM,-0.78
same,log2 ratio of Biotin-Ahx-Ub-VS probe labelling,[10]; compound concentration: 50uM,-0.398
same,log2 ratio of Biotin-Ahx-Ub-VS probe labelling,[10]; compound concentration: 200uM,-0.676
